Assay results published in PubChem BioAssay (NCATS).
Records with an inconclusive call do not appear. The source made the active and inactive calls. Calls follow the shape of the dose curve; as a rule, active = well fitted cell-killing curve with a large enough effect; inconclusive = small, poorly fitted or top-dose-only effect, or effect the other way; inactive = flat fitted curve, though single readings scatter.

assay: MultiTox-Fluor Cytotoxicity Assay - LYMP1-002 - Live Cells (AID 955); details: LYMP1-002 lymphoblastoid live-cell protease fluorescence viability; series mostly up to 46.1 µM; viability change, negative = cytotoxic: at the top concentration
From the text: NIH Chemical Genomics Center [NCGC]
NIH Molecular Libraries Screening Centers Network [MLSCN]
National Institutes of Environmental Health Sciences [NIEHS]
National Toxicology Program [NTP]
We have developed a 1536-well cell-based assay for quantitative high throughput screening (qHTS) against a number of cell lines to determine in vitro cytotoxicity of small molecules. This particular assay uses a human lymphoblastoid cell line (LYMP1-002) purchased from Coriell Institute.
NCGC Assay Protocol Summary:
The MultiTox-Fluor Cytotoxicity Assay (Promega) is a homogeneous method to simultaneously measure the relative number of live and dead cells in culture by detecting changes in cell membrane integrity. There are two fluorogenic peptide substrates in the assay reagent. Viable cells are determined when the cell-permeant substrate (GF-AFC) enters the cell and is cleaved by protease from live cells resulting in liberated fluorophore. This live-cell protease activity restricted to viable cells is proportional to cell number. The dead cells are determined by using fluorogenic cell-impermeant peptide substrate (bis-AAF-R110) which cleaved by dead cell proteases leaking from damaged cell membrane.
Using the MultiTox-Fluor Cytotoxicity Assay, the relative number of live cells was measured in the lymphoblastoid cell line with complete culture medium following compound treatment for 16 hours. The assay was performed in opaque black Kalypsys 1536-well plates. In the screen, tetraoctylammonium bromide was used as positive control. Library compounds were measured for their ability to cause acute toxicity in the cell line, as reflected by a decrease in live cell protease activity, in a concentration-dependent manner. […] AC50 values were determined from concentration-response data modeled with the standard Hill equation.
qHTS protocol for MultiTox-Fluor Cytotoxicity assay
[Step] [Parameter] [Value] [Description]
1. Reagent; 5 uL; 2500 lymphoblastoid cells/well
2. Time; 5 hr; 37 C incubation
4. Controls; 23 nL; Tetraoctylammonium bromide 6.4pM to 92 uM
5. Time; 16 hr; 37 C incubation
6. Reagent; 5 uL; MuliTox-Fluor Assay reagent
7. Time; 60 min; Room Temperature
8. Detection; live-cell fluorescence (Ex/Em=405/510); EnVision plate reader
Keywords: cell viability, cytotoxicity, lymphoblastoid cell line, fluorescence, NTPHTS, NTPHTS_NCGC, NIEHS, EPA, DSSTox, MLSMR, MLSCN, NIH Roadmap, qHTS, NCGC
% is scaled to controls: 0 for no effect and ±100 for the full control effect.

SMILES | viability change, negative = cytotoxic
C=C(C)C(=O)OCC(C)C | 8.42% (inactive)
CC/C=C/C#N | 11.3% (inactive)
O=P(O)(OCc1ccccc1)OCc1ccccc1 | -6.45% (inactive)
CC=C(Cl)Cl | 4.41% (inactive)
Cc1cccc(C)c1[N+](=O)[O-] | 2.56% (inactive)
CCCCCCCCN | 1.3% (inactive)
BrC/C=C/CBr | -5.65% (inactive)
Cc1ccc(C)cc1 | 1.31% (inactive)
Nc1cccc2c(=O)[nH][nH]c(=O)c12 | -3.36% (inactive)
Cc1ccco1 | 3.92% (inactive)
Clc1ccc(Cl)c(Cl)c1Cl | 1.43% (inactive)
CC(C)=C1CCC(C)CC1=O (stereo not given) | 6.2% (inactive)
O=[N+]([O-])c1c(Cl)cc(Cl)cc1Cl | 4.99% (inactive)
O=Cc1cccc(Br)c1 | 0.476% (inactive)
Cc1ccc2nc(-c3ccc(N)cc3)sc2c1S(=O)(=O)O | 8.19% (inactive)
Cc1cc(C)cc(N)c1 | 9.95% (inactive)
Nc1cc(S(=O)(=O)O)ccc1O | 3.66% (inactive)
CCCCC/C=C/C=C/C=O | 2.06% (inactive)
OC1CCCC1 | 7.38% (inactive)
Nc1cccc(C(F)(F)F)c1 | -0.758% (inactive)

SMILES | viability change, negative = cytotoxic
c1ccsc1 | 2.99% (inactive)
CC(C)c1ccccc1 | 0.297% (inactive)
Cc1cccc2sc(N)nc12 | 12.7% (inactive)
Cc1cccc2ccccc12 | 8.86% (inactive)
Fc1ccccc1 | 8.16% (inactive)
NC(=S)NNC(N)=S | 2.38% (inactive)
O=C(O)CCSSCCC(=O)O | -4.35% (inactive)
CCCCCCCCC/C=C/CC1CC(=O)OC1=O (stereo not given) | 0.497% (inactive)
CC(C)N(C)C | -3.48% (inactive)
CCNc1cc(O)ccc1C | 0.763% (inactive)
CC(=O)c1nccs1 | -0.176% (inactive)
CCCCCNCCCCC | 5.06% (inactive)
CCCCCCCCCCCCC1CO1 (stereo not given) | 5.29% (inactive)
Cc1cscn1 | 0.704% (inactive)
NC(=O)/N=N/C(N)=O | 2.72% (inactive)
CCOCC(=O)O | 5.27% (inactive)
CNC(=O)c1ccccc1 | 6.95% (inactive)
C1CCCC1 | 6.06% (inactive)
CCC(C)O (stereo not given) | -0.936% (inactive)
O=C1OC(=O)c2c(Cl)c(Cl)c(Cl)c(Cl)c21 | 12.9% (inactive)
